The record followed here is the antibiotic and cytotoxicity screens of Wong et al. (2023).

The structures appear in SMILES notation. In all, about 39,000 compounds went through this assay and about 3,300 (8.5%) were called active. This excerpt belongs to a sample that is enriched for actives.

In the assay the test system is HepG2. As to the kind of experiment: cytotoxicity call (relative viability < 0.9). The following applies: 10 µM.
Regarding `CCOP(=O)(CC(=O)O[C@H]1[C@@H]2OC(=O)[C@@H](Cc3ccc4ccccc4c3)C/C=C\C[C@H](Cc3ccc4ccccc4c3)C(=O)O[C@H]2[C@@H](OC)O[C@@H]1COC(=O)NCCCCCC(=O)NO)OCC`, the cytotoxicity call is “inactive”.
For the compound `C[C@H](CO)N1C[C@H](C)[C@H](CN(C)C(=O)Nc2ccccc2)OCCCC[C@H](C)Oc2ccc(NC(=O)Nc3ccc(C(F)(F)F)cc3)cc2C1=O`, the cytotoxicity call was “inactive”.
For the compound `C[C@H]1CN([C@@H](C)CO)C(=O)c2cc(NC(=O)Nc3ccccc3)ccc2O[C@H]1CN(C)Cc1ccc(-c2ccccc2)cc1`, the cytotoxicity call was “inactive”.
Consider `Cc1ccccc1S(=O)(=O)N1C[C@H](O)COC[C@@H]2O[C@@H](CC(=O)N3CCOCC3)CC[C@H]21`, for which the cytotoxicity call was “inactive”.
Regarding `Cc1ccc(OCc2ccc(Cl)cc2)c(C(C)(C)C)c1`, the cytotoxicity call was “inactive”.
With `COCC(=O)N1C[C@@H](C)[C@@H](OC)CN(C)C(=O)c2cc(NC(=O)c3cc(C)on3)ccc2OC[C@@H]1C` the entry was “inactive”.
With `C[C@H](CO)N1C[C@H](C)[C@@H](CN(C)C(=O)CCC(F)(F)F)OCCCC[C@H](C)Oc2ccc(NC(=O)c3ccccc3)cc2C1=O` the entry was “inactive”; with `COc1ccc(S(=O)(=O)Nc2ccc3c(c2)C(=O)N([C@@H](C)CO)C[C@@H](C)[C@@H](CN(C)Cc2ccc(C(F)(F)F)cc2)OCCCC[C@H](C)O3)cc1`, “inactive”.
With `COc1ccc2c3c([nH]c2c1)[C@H](CO)N(CC1CCCCC1)C[C@]13CCN(CC1)C(=O)Nc1cccc(c1)F`, the cytotoxicity call is “inactive”.
Take `COc1cccc2c1C(=O)c1c(O)c3c(c(O)c1C2=O)C[C@](O)(C(C)=O)C[C@H]3O[C@H]1C[C@@H](N)[C@@H](O)[C@@H](C)O1`: the cytotoxicity call was “active”.
With `CC(C)NC(=O)N(C)C[C@@H]1OCCCC[C@@H](C)Oc2ccc(NC(=O)C3CCCCC3)cc2C(=O)N([C@H](C)CO)C[C@@H]1C`, the cytotoxicity call is “inactive”.
As to `CC(=O)NS(=O)(=O)c1ccc(N)cc1` [listing 2 of 2 here], the cytotoxicity call is “inactive”.
For the compound `CC(C)NC(=O)N(C)C[C@@H]1OCCCC[C@@H](C)Oc2ccc(NC(=O)Nc3cccc4ccccc34)cc2C(=O)N([C@H](C)CO)C[C@@H]1C`, the cytotoxicity call is “inactive”.
`C[C@@H]1CN([C@H](C)CO)C(=O)c2cc(NS(=O)(=O)c3ccc(F)cc3)ccc2O[C@H]1CN(C)CC1CC1`: the cytotoxicity call was “inactive”.
Consider `Cn1cnc(S(=O)(=O)N2C[C@@H](O)COC[C@H]3O[C@H](CC(=O)NCc4ccc(F)cc4)CC[C@@H]32)c1`, for which the cytotoxicity call was “inactive”.
As for `C[C@@H]1CN([C@H](C)CO)C(=O)Cc2cc(NC(=O)Cn3cnnn3)ccc2O[C@H]1CN(C)C(=O)Nc1ccc2c(c1)OCO2`, the cytotoxicity call is “inactive”.
As for `O=C(C[C@H]1CC[C@@H]2[C@H](COC[C@H](O)CN2C(=O)c2cccnc2)O1)NCC1CC1`, the cytotoxicity call is “inactive”.
With `C[C@@H]1CN([C@H](C)CO)C(=O)Cc2cc(NS(=O)(=O)c3ccccc3)ccc2O[C@H]1CN(C)Cc1ccc(Cl)c(Cl)c1` the entry was “active”.
For the compound `CC(=O)NS(=O)(=O)c1ccc(N)cc1` [listing 1 of 2 here], the cytotoxicity call was “active”.
In the case of `COc1ccc(S(=O)(=O)Nc2ccc3c(c2)C(=O)N([C@H](C)CO)C[C@@H](C)[C@H](CN(C)C(=O)NC2CCCCC2)OCCCC[C@H](C)O3)cc1`, the cytotoxicity call is “inactive”.
Take `C[C@@H]1CCCCO[C@H](CN(C)S(=O)(=O)c2ccc(F)cc2)[C@H](C)CN([C@@H](C)CO)C(=O)c2cc(NC(=O)CCC(F)(F)F)ccc2O1`: the cytotoxicity call was “inactive”.
As to `C[C@@H]1CN([C@@H](C)CO)C(=O)c2cc(C#Cc3ccccc3F)cnc2O[C@H]1CN(C)S(=O)(=O)c1ccccc1F`, the cytotoxicity call was “active”.
With `O=C(C[C@@H]1CC[C@H](NC(=O)Nc2ccc3c(c2)OCO3)[C@@H](CO)O1)NCCCN1CCOCC1` the entry was “inactive”; with `C[C@H](CO)N1C[C@H](C)[C@H](CN(C)S(=O)(=O)c2cn(C)cn2)Oc2ncc(-c3cccc(C(F)(F)F)c3)cc2C1=O`, “active”; with `C[C@@H]1CN([C@@H](C)CO)C(=O)Cc2cc(NS(=O)(=O)c3ccc(Cl)cc3)ccc2O[C@@H]1CN(C)Cc1ccc(C(=O)Nc2ccccc2N)cc1`, “inactive”.
The same measure for `C[C@H](CO)N1C[C@H](C)[C@@H](CN(C)S(=O)(=O)c2ccc(Cl)cc2)OCCCC[C@H](C)Oc2ccc(NS(=O)(=O)c3ccc(F)cc3)cc2C1=O`: “inactive”; for `C[C@H](CO)N1C[C@H](C)[C@H](CN(C)C(=O)Cc2ccccc2)OCCCC[C@H](C)Oc2ccc(NS(=O)(=O)c3ccc(Cl)cc3)cc2C1=O`: “inactive”.
For the compound `C[C@H](CO)N1C[C@H](C)[C@@H](CN(C)C(=O)Nc2ccccc2)Oc2ccc(NC(=O)C3CC3)cc2CC1=O`, the cytotoxicity call is “inactive”.
The same measure for `C[C@H](CO)N1C[C@H](C)[C@H](CN(C)Cc2cccc(C(F)(F)F)c2)Oc2ncc(/C=C/c3ccccc3)cc2C1=O`: “active”.
`Nn1c([C@@H](O)c2ccccc2)n[nH]c1=S`: the cytotoxicity call was “inactive”.
For the compound `COc1cc2c(cc1OC)CN(CCc1ccc(NC(=O)c3cccc4c(=O)c5cccc(OC)c5[nH]c34)cc1)CC2`, the cytotoxicity call is “inactive”.
For the compound `COCC#Cc1ccc2c(c1)O[C@H](CN(C)S(=O)(=O)c1ccc(C)cc1)[C@@H](C)CN([C@H](C)CO)S2(=O)=O`, the cytotoxicity call is “inactive”.
`COCCN1C[C@H]2[C@@H](OC)CCN(S(=O)(=O)c3cn(C)cn3)[C@H]2C1`: the cytotoxicity call is “inactive”.
For `CC(C)(C)S(=O)N1Cc2cc(C(=O)NCc3ccc4c(c3)OCO4)nc(-c3cccc(-c4cccc(F)c4)c3)c2[C@H]1CCO` (stereo partly drawn), the cytotoxicity call is “active”.
For the compound `CC(C)[C@H](NC(=O)[C@H](C)N(C)C)C(=O)N1CC[C@@H]2Oc3ccc(cc3)/C=C\NC(=O)[C@H](Cc3ccccc3)NC(=O)[C@H]21`, the cytotoxicity call was “inactive”.
`Cc1[nH]c(=O)[nH]c(=O)c1S(=O)(=O)N1CCN(c2ccccc2)CC1`: the cytotoxicity call was “inactive”.
Take `COc1ccc2c3c([nH]c2c1)[C@H](CO)N(Cc1ccc(cc1)Cl)C[C@]13CCN(CCc2ccccc2)CC1`: the cytotoxicity call was “active”.
On to `C[C@H](CO)N1C[C@H](C)[C@H](CN(C)S(=O)(=O)c2cccs2)Oc2ccc(NC(=O)Nc3cccc4ccccc34)cc2CC1=O`, for which the cytotoxicity call was “inactive”.
Turning to `O=C(C[C@H]1C=C[C@H](NC(=O)Cc2ccccn2)[C@H](CO)O1)NCCc1ccncc1`, the cytotoxicity call was “inactive”.
As to `Nc1ncccc1O`, the cytotoxicity call is “inactive”.
The same measure for `Nc1nc2c(ncn2COCCO)c(=O)[nH]1`: “inactive”; for `C[C@@H]1CN([C@@H](C)CO)C(=O)CCCn2cc(nn2)CO[C@@H]1CN(C)S(=O)(=O)c1ccc(-n2cccn2)cc1`: “inactive”; for `C[C@@H]1CCCCO[C@H](CN(C)Cc2ccc3c(c2)OCO3)[C@@H](C)CN([C@@H](C)CO)C(=O)c2cc(NC(=O)Nc3cccc4ccccc34)ccc2O1`: “active”.
Turning to `CN1CCN(CCO)CC1`, the cytotoxicity call was “inactive”.
Regarding `O=C(NCc1ccccc1)OCCO`, the cytotoxicity call was “inactive”.
Take `CC(=O)N(O)CCCCCNC(=O)CCC(=O)N(O)CCCCCNC(=O)CCC(=O)N(O)CCCCCN.CS(=O)(=O)O`: the cytotoxicity call is “active”.
For the compound `COc1ccc(S(=O)(=O)Nc2ccc3c(c2)C(=O)N([C@@H](C)CO)C[C@@H](C)[C@@H](CN(C)CC2CC2)O3)cc1`, the cytotoxicity call was “inactive”.
For `C[C@H](CO)N1C[C@H](C)[C@@H](CN(C)S(=O)(=O)c2ccc(F)cc2)Oc2cc(C#Cc3ccncc3)ccc2S1(=O)=O`, the cytotoxicity call is “inactive”.
With `C[C@@H]1CCCCO[C@H](CN(C)C(=O)NC2CCCCC2)[C@@H](C)CN([C@H](C)CO)C(=O)c2cc(NC(=O)Nc3ccc(C(F)(F)F)cc3)ccc2O1`, the cytotoxicity call was “inactive”.
For `COc1ccc(CN(C)C[C@H]2OCCCC[C@H](C)Oc3ccc(NC(=O)Nc4ccccc4)cc3C(=O)N([C@H](C)CO)C[C@H]2C)cc1`, the cytotoxicity call was “inactive”.
As for `C[C@@H]1CN([C@@H](C)CO)C(=O)c2cccc(NC(=O)CCCCCC(=O)Nc3ccccc3N)c2O[C@H]1CN(C)C(=O)Nc1ccccc1`, the cytotoxicity call is “inactive”.
The same measure for `COc1ccc(S(=O)(=O)N(C)C[C@H]2Oc3ccc(NS(=O)(=O)c4ccccc4)cc3CC(=O)N([C@H](C)CO)C[C@@H]2C)cc1`: “inactive”; for `CO[C@@H]1[C@H](O[P@@](=O)(S)OC[C@H]2O[C@@H](n3cnc4c(N)ncnc43)C[C@@H]2O)[C@@H](CO)O[C@H]1n1ccc(=O)[nH]c1=O`: “active”; for `C[C@@H]1CN([C@H](C)CO)C(=O)Cc2cc(NC(=O)Nc3ccccc3)ccc2O[C@H]1CN(C)Cc1ccc(-c2ccccc2)cc1`: “inactive”.
Take `Cc1cccn2c(=O)c(-c3nn[nH]n3)cnc12`: the cytotoxicity call is “inactive”.
As to `C[C@H](CO)N1C[C@H](C)[C@H](CN(C)CC2CC2)OCCCC[C@H](C)Oc2ccc(NC(=O)Nc3cccc4ccccc34)cc2C1=O`, the cytotoxicity call was “inactive”.
On to `C[C@@H]1CN([C@H](C)CO)C(=O)Cc2cc(NC(=O)Nc3cccc4ccccc34)ccc2O[C@H]1CN(C)Cc1ccc(Cl)c(Cl)c1`, for which the cytotoxicity call is “inactive”.
With `COc1ccc(NC(=O)Nc2ccc3c(c2)C(=O)N([C@H](C)CO)C[C@H](C)[C@H](CN(C)CC2CCCCC2)OCCCC[C@@H](C)O3)cc1`, the cytotoxicity call is “inactive”.
On to `C[C@@H]1CN([C@H](C)CO)C(=O)c2cccc(NS(C)(=O)=O)c2O[C@@H]1CN(C)C(=O)Nc1ccccc1`, for which the cytotoxicity call was “inactive”.
Consider `Cn1c(=O)[nH]c2nnc(-c3ccccn3)nc2c1=O`, for which the cytotoxicity call was “inactive”.
As to `C[C@H](NC(=O)C[C@@H]1CC[C@H](NC(=O)CN2CCOCC2)[C@@H](CO)O1)c1ccccc1`, the cytotoxicity call is “inactive”.
Turning to `C[C@H](CO)N1C[C@H](C)[C@@H](CN(C)C(=O)C2CCC2)Oc2cc(C#Cc3ccncc3)ccc2S1(=O)=O`, the cytotoxicity call was “active”.
As to `CC(C)NC(=O)N(C)C[C@@H]1Oc2c(NC(=O)C3CCOCC3)cccc2C(=O)N([C@@H](C)CO)C[C@@H]1C`, the cytotoxicity call was “inactive”.
As for `C[C@@H]1CCCCO[C@H](CN(C)Cc2ccc3c(c2)OCO3)[C@@H](C)CN([C@@H](C)CO)C(=O)c2cc(NS(=O)(=O)c3ccccc3)ccc2O1`, the cytotoxicity call is “inactive”.
The same measure for `Cc1cc(C)c(S(=O)(=O)N2CCO[C@@H]2CNC(=O)C(=O)NCCCN2CCCC2=O)c(C)c1`: “inactive”.
For `COc1cccc(NC(=O)N[C@H]2C=C[C@H](CC(=O)N3CCN(C)CC3)O[C@@H]2CO)c1`, the cytotoxicity call was “inactive”.
As for `CC(C)=CCC/C(C)=C/CC/C(C)=C/CCC(=O)OC/C=C(\C)CCC=C(C)C`, the cytotoxicity call is “inactive”.
Take `Cc1ccc(S(=O)(=O)N(C)C[C@@H]2OCCCC[C@H](C)Oc3ccc(NC(=O)Nc4cccc5ccccc45)cc3C(=O)N([C@H](C)CO)C[C@@H]2C)cc1`: the cytotoxicity call is “inactive”.
For the compound `COc1cc2c(cc1-c1coc3c4c(c(OC)cc3c1=O)OC(C)(C)CC4)OCO2`, the cytotoxicity call is “inactive”.
Consider `CCNC(=O)C[C@H]1C=C[C@@H](NC(=O)C2CC2)[C@@H](CO)O1`, for which the cytotoxicity call is “inactive”.
Regarding `CC(C)NC(=O)N(C)C[C@H]1Oc2ccc(NC(=O)C3CCCCC3)cc2CC(=O)N([C@H](C)CO)C[C@@H]1C`, the cytotoxicity call was “active”.
Take `CC(C)NC(=O)Nc1ccc2c(c1)C(=O)N([C@@H](C)CO)C[C@@H](C)[C@H](CN(C)Cc1ccc(C(F)(F)F)cc1)OCCCC[C@H](C)O2`: the cytotoxicity call is “inactive”.
As for `CCCN(C)C[C@H]1OCCCC[C@H](C)Oc2ccc(NS(=O)(=O)c3ccc(Cl)cc3)cc2C(=O)N([C@@H](C)CO)C[C@H]1C`, the cytotoxicity call was “inactive”.
